The whole screen tested about 31,000 sequences, of which about 1,400 (4.5%) were called active.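 Rule for the calls: active = median seed-adjusted z-score above 1 or below -1; inactive = the rest.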 This excerpt belongs to a sample that is enriched for actives.

The nature of the assay: Novel Modifiers of Survival Motor Neuron (SMN) Protein: Gene Identification via Genome-wide siRNA Screen.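 Note: luminescence tracks full-length SMN protein made from the SMN2 reporter.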 To be noted: HEK293T SMN2-luciferase reporter, siRNA knockdown, 72 h; actives lie on both sides. The gist of the method:
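Each of three siRNAs per gene is reverse-transfected (1 pmol) into reporter HEK293T cells whose luciferase output tracks SMN protein level. After 72 h culture, ONE-Glo luminescence is control-normalized, log10-transformed and MAD-standardized; Common Seed Analysis deprioritizes seed-driven hits.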
On the technique in general: In a reporter assay the amount or activity of a reporter protein is the signal.
Consider GAAGAAUAGUGAUGCUCGATT against GRIA1, for which the median seed-adjusted z-score was 0.927 (inactive).
The figure for GGAACGCAGUCGGAUCUCATT against RHOU is -1.44 (active).
With AGGCCGCUGUGGACAUCAATT against CASKIN1, the median seed-adjusted z-score is 0.555 (inactive).
On to CACUCGAAAUUUUGAAGCATT against CHD4, for which the median seed-adjusted z-score is 0.625 (inactive).
With GUAACACCGUUGAAGCUAATT against E2F8 the figure was 0.209 (inactive).
As to GAAGGUUGAUUAUCGUAAATT against BCMO1, the median seed-adjusted z-score is 0.53 (inactive).
GCCCACUGACCAUACCUCATT against NAT6: the median seed-adjusted z-score was -0.327 (inactive).
GAAGCUCUCUUGACUAUGATT against FKBP3: the median seed-adjusted z-score is -0.102 (inactive).
The figure for CAGACAGUAUGUUCGAAGATT against PPAT is -1.51 (active).
Consider CCAAGGAGCUUACUAUGGATT against SETDB2, for which the median seed-adjusted z-score was 0.417 (inactive).
GAAGCUUGAUCUAAUUAUATT against ZNF182: the median seed-adjusted z-score was 0 (inactive).
In the case of GGAAUACCAUGAGCUGUUATT against OSBP, the median seed-adjusted z-score is 0.256 (inactive).
The figure for GAAGUAAGUUUGUUGUAGATT against PGAP1 is -0.272 (inactive).
With GCACGAAUGAGGACGAUGATT against SPRY4 the figure was -1.23 (active).
The figure for GAAACCCGGUGAAAAGAAATT against VARS2 is 0.288 (inactive).
In the case of ACCUCUACGUGGUCAGCUATT against DPP9, the median seed-adjusted z-score is -0.224 (inactive).
With GUGAUGUCAUUAGGCAGAATT against CRIP3 the figure was 1.7 (active); with GCUUCACCAUCGAAUCCAATT against FLT4, -0.861 (inactive).
With GGUUGUUGCUGAUAGAGAATT against DPH5 the figure was 0 (inactive); with GGUUCGAGGUAAACCCUAATT against CTPS2, 1.08 (active).
With GGCUUUGCUUAAGUUCAAATT against LPCAT4, the median seed-adjusted z-score is 0.338 (inactive).
In the case of GAACAUCUCUUGUGGUAUUTT against SLC22A16, the median seed-adjusted z-score is 0.0878 (inactive).
With ACAACAUGAAGGUCCUCUATT against THY1 the figure was -1.1 (active); with GCAUGUCCCGAAAACAAGATT against KLF7, 0.393 (inactive).
The figure for GGGACGAGAUCAACGAGAATT against KIF5A is -0.348 (inactive); for CCUUAAGAGGGAUGAUAAATT against SAFB it is -0.954 (inactive).
Turning to GAAUUGGAGUGAUUCGAAUTT against NETO2, the median seed-adjusted z-score is -0.136 (inactive).
The figure for GCUCUAGGCUUCAAGGCAATT against CTSL3 is 1.07 (active); for GUUAGGUAGUAGAAACAAATT against TCFL5 it is 1.52 (active); for GGCUUCACCUAAAAACGUATT against BRCA2 it is 0 (inactive).
The figure for GAACCGCCCUCCUGAUUAATT against WNT3A is -0.66 (inactive); for GCGGCUCCAUUUACCAGAATT against VDAC1 it is 0.133 (inactive).
As to GGGAUAAAUUUGACGUGGATT against SPAG1, the median seed-adjusted z-score is 0.413 (inactive).
Regarding AAUGCAUUGUGAACCCAUUTT against GNGT2, the median seed-adjusted z-score was -0.289 (inactive).
Take GCGCUUCUGGUGUACGACATT against RAB17: the median seed-adjusted z-score is 0.473 (inactive).
The figure for CAUAUAUGAUUGCAUCAAATT against ACTL6A is 1.11 (active); for GGCCUACAGCUGGAAGGAATT against CHRM1 it is 1.1 (active).
With CCUCAAAUGCAGUAUUUUUTT against HMOX1 the figure was 0.45 (inactive); with GGAGCACAGAGGCUCAGAATT against TNFRSF13B, 0.152 (inactive).
In the case of CCUCGACAGUGAAUGCAAATT against ABCF3, the median seed-adjusted z-score is 0.0759 (inactive).
Take GGCGAGAAGAGCAACGUAATT against DDX46: the median seed-adjusted z-score was -1.24 (active).
With GGUGUGCGGUUCAUCUUCATT against ILVBL the figure was 0.343 (inactive).
Take GGUCCAACAUGCAAUCCAATT against EDEM3: the median seed-adjusted z-score was 0.119 (inactive).
On to CAACGAUGGUGUACUACAATT against ABCC9, for which the median seed-adjusted z-score was 0.376 (inactive).
Consider GCAGCCCUGAUGUCCAGUATT against EFS, for which the median seed-adjusted z-score was -0.299 (inactive).
With GAGCGAGUCUACAAGUGUATT against REST the figure was 0.416 (inactive).
As to CAGUGAGAGUUUCAUCUUUTT against PKD1L2, the median seed-adjusted z-score is -1.17 (active).
As for CAACGGUAAUUAUCAGUCATT against FABP7, the median seed-adjusted z-score is 0.562 (inactive).
With AGACAAUUUGUAACUAGAATT against NEUROD2, the median seed-adjusted z-score was -0.103 (inactive).
For the sequence AGUUCACCCUCGUACUCUATT against FURIN, the median seed-adjusted z-score was 0.0975 (inactive).
With AGUCCAAGGUGAUUACGCUTT against CPSF1 the figure was 3.29 (active).
The figure for GGGACGAUAUUUUAUGCAUTT against AHRR is -0.636 (inactive); for GCAGGUAGCUCAUAUGUUUTT against WDR31 it is 0.796 (inactive); for ACGCAGAUUUCUACAGAAATT against COX6C it is -0.0449 (inactive).
The figure for GUACAGCUCUUAUCGUUCATT against PPRC1 is 0 (inactive).
Regarding UGAUCGCCUUGGUGAUUCATT against FOXH1, the median seed-adjusted z-score is 0 (inactive).
With GAAUGGAGAGAGAAUUGAATT against B2M, the median seed-adjusted z-score was -0.367 (inactive).
Turning to ACACAGCUGUUGUACCUCATT against MAP4, the median seed-adjusted z-score was 1.67 (active).
GAUCUACCCUGCUCACGAUTT against ETHE1: the median seed-adjusted z-score was 0 (inactive).
With GAACCUGGAUCACAUAAUATT against DFFB the figure was 0.242 (inactive); with GGAUGAGAACAUUAAAACATT against COQ3, 0.426 (inactive); with AGUGUCUACUGUGAGAAUATT against TRAF4, -1.16 (active).
As for CCACAUCAACAGUGCCUUUTT against ACOT11, the median seed-adjusted z-score is 0.636 (inactive).
With GAACAAUCAUUGCAUCGGATT against CPB2 the figure was -0.62 (inactive); with GGGAAGCUAUGCGAAAUUATT against RBPJ, -0.452 (inactive).
Take GACUCAAUGCUACUAUCAATT against ADAM32: the median seed-adjusted z-score was 1.75 (active).
Take GCCUAAAUCCCAAAUCGAATT against CXCL11: the median seed-adjusted z-score was -0.135 (inactive).
The figure for CCUCAGAACCGGCAAGAAATT against TNFAIP1 is 0.0766 (inactive); for CAAGGACAACUCAAACUUATT against PRKACA it is -0.137 (inactive).
Turning to GAAAGUGCUCGGUGCCUUUTT against HBB, the median seed-adjusted z-score is -0.151 (inactive).
With CGACCAUCAUGGAAAACAUTT against ABCB8 the figure was -0.558 (inactive); with CAUGGUCACUGCUAGUGUATT against MBOAT1, -1.22 (active); with GCUCGUUGGGACCAACUAATT against DYNC2H1, -0.613 (inactive).
For GGAGGUCACUUGUGAAUCATT against GLS2, the median seed-adjusted z-score was -0.793 (inactive).
With GGACCUAGUGUGAGCAUAATT against COL14A1 the figure was 0.19 (inactive).
Take ACAGUGUGGUUCUUCAUUUTT against C1QL3: the median seed-adjusted z-score was -0.276 (inactive).
The figure for GCAUAGACACCAUCAUCAATT against GCLC is -0.21 (inactive); for GGAUUUUACAGGAUAUCUUTT against SPPL2A it is -0.358 (inactive); for GGAUGAUUCGGAAGGUGAATT against ZNF467 it is 0 (inactive).
The figure for CUAUAGCAAGUGAACUAAATT against COG5 is -0.0609 (inactive); for CAGUGGAUCAAAUAACGCATT against ADAMTS20 it is 1.44 (active); for GAACCAACCUGUCAAGUGATT against SELL it is 0.554 (inactive).
On to AAACAGACAGAGAUAAGUATT against UBE2D3, for which the median seed-adjusted z-score is 1.62 (active).
The figure for GGUCCGAUGUUACGUCUAATT against TIGD4 is -0.553 (inactive).
With CAGCGUAUUUGAGAAUUUATT against ATRX the figure was -0.158 (inactive); with GCUUGCAGUUAAUAUCAUUTT against ODC1, -1.64 (active); with CUGUAGAUCUUUGUCAAAATT against DUS4L, 0.525 (inactive).
The figure for GAACCGACAAAAGUAGAUATT against RARB is 0.409 (inactive); for CCAAAUUCCGCUCUCAUGATT against SFRS9 it is -0.144 (inactive).
Consider GCUAAACAGUUCGCAAGGATT against IGF2R, for which the median seed-adjusted z-score is 0.274 (inactive).
As for CGACCCUUGAAGUUCAAUATT against EFTUD2, the median seed-adjusted z-score is -1.25 (active).
With GACUUGGAGUUUCAGGCAATT against XPC the figure was -0.564 (inactive).
With GGGCAACAGUUGAACACCATT against PDK4 the figure was -0.693 (inactive); with CCACAUUUGUGACGCAAAATT against TPSAB1, 0.197 (inactive); with GGAUGUGAACGGGCACAUUTT against CDC42BPG, 0.153 (inactive).
The figure for CCAUCCUUAGAGUUCCUUATT against SLC23A3 is -0.254 (inactive).
On to GCUUAUACAUUCCGAUGAATT against PTPRZ1, for which the median seed-adjusted z-score was 1.73 (active).
As for GCACUUAUGCUGAUGAAGATT against ZNF398, the median seed-adjusted z-score was 0.119 (inactive).
The figure for CCGAUUCGGUCACCAAGUATT against MYO1F is 0.103 (inactive); for CGUGUCCUGUCUGAACCAATT against ESCO2 it is 0 (inactive); for CUGCUCUAAUUACACCGUATT against CILP it is 0.0436 (inactive).
Take GGAACUACGUCCACACCCATT against GHRHR: the median seed-adjusted z-score is 0 (inactive).
The figure for GGACACCACAGUACCUAAATT against IL22RA1 is -1.14 (active).
In the case of GGGUGGGUUACAUAGCACATT against CLDN19, the median seed-adjusted z-score is 0 (inactive).
GAAUAUGCAUUGCUAACCATT against SV2C: the median seed-adjusted z-score was 0.183 (inactive).
Turning to GCUGAUACCUUCUACCGUATT against GDPD2, the median seed-adjusted z-score was -0.0868 (inactive).
On to GUCCCGCUAUGACUACUUUTT against GRM2, for which the median seed-adjusted z-score was -0.664 (inactive).
The figure for AAAUCGAUCAGAUCAACAATT against CDC2L1 is -1.14 (active).

Values taken from PubChem BioAssay AID1347426 (Functional Genomics Laboratory (NCATS/FGL), 2020).
